Reference: PubChem BioAssay (NCI)
Values joined by “and” are separate entries in the source; they are usually repeats but may differ in a detail not shown here. Identical values can stand only once. Compounds without any hit were thinned out: in the full panel of roughly 79,000, 15% have a hit. Where a structure was tested more than once in an assay, its records may differ in their call. Active and inactive are the calls of the source. Cut-off read from the data, not from the text of the source: active = growth inhibition above about 70%; inactive = the rest.

Columns and labels:
[1] = NCI Yeast Anticancer Drug Screen. Data for the rad50 strain (AID 155);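 note: 0% = growth of vehicle-only cultures of the same strain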; conditions: S. cerevisiae rad50 strain growth inhibition, stronger effect = higher value
Outline: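 Readout: growth inhibition relative to vehicle-treated cultures. Compound exposure was carried out in a genetically defined yeast strain deficient in DNA damage repair.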

[2] = NCI Yeast Anticancer Drug Screen. Data for the mec2-1 strain (AID 157); conditions: S. cerevisiae mec2-1 strain, stronger effect = higher value
Outline: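 Strain: mec2-1 (DNA repair/cell cycle alteration). Compound exposure, then growth measured; inhibition expressed relative to vehicle.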

[3] = NCI Yeast Anticancer Drug Screen. Data for the sgs1 mgt1 strain (AID 161);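 note: 0% = growth of cultures given vehicle only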; conditions: S. cerevisiae sgs1 mgt1 strain, stronger effect = higher value
Outline: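 Test agents were incubated with a DNA-repair-mutant yeast strain. Growth was then read and compared against vehicle-treated controls.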

[4] = NCI Yeast Anticancer Drug Screen. Data for the cln2 rad14 strain (AID 165);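 note: 0% = growth equal to vehicle treated cultures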; conditions: S. cerevisiae cln2 rad14 strain, stronger effect = higher value
Outline: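 Compounds are applied to the cln2 rad14 yeast strain, and growth is then compared with that of vehicle-treated cultures to give inhibition.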

[5] = NCI Yeast Anticancer Drug Screen. Data for the bub3 strain (AID 167); conditions: S. cerevisiae bub3 mutant strain, stronger effect = higher value
Outline: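 Readout: yeast growth inhibition, expressed relative to vehicle-only wells. The test organism is a mutant strain from a panel with lesions in DNA repair or checkpoint genes.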

[6] = NCI Yeast Anticancer Drug Screen. Data for the mlh1 rad18 strain (AID 175); conditions: S. cerevisiae mlh1 rad18 strain growth inhibition, stronger effect = higher value
Outline: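 Read-out is yeast growth inhibition, calculated against vehicle-only controls. The compound was applied to a strain engineered with DNA damage repair alterations.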

[7] = at 5.0 µM (retest, dose inferred, filed as 0.5)
[8] = at 50.0 µM (retest, dose inferred, filed as 5.0)

Structure (SMILES) | growth inhibition [1, 7] | growth inhibition [1, 8] | growth inhibition ([1]; at 50.0 µM) | growth inhibition [2, 7] | growth inhibition [2, 8] | growth inhibition ([2]; at 50.0 µM) | growth inhibition [3, 7] | growth inhibition [3, 8] | growth inhibition ([3]; at 50.0 µM) | growth inhibition [4, 7] | growth inhibition [4, 8] | growth inhibition ([4]; at 50.0 µM) | growth inhibition [5, 7] | growth inhibition [5, 8] | growth inhibition ([5]; at 50.0 µM) | growth inhibition [6, 7] | growth inhibition [6, 8] | growth inhibition ([6]; at 50.0 µM)
CCN(CC)CCNc1n[n+]([O-])c2cc([N+](=O)[O-])ccc2[n+]1[O-] | 31% (inactive) | 88% (active) | 80.5% (active) and 79% (active) | 5% (inactive) | 48% (inactive) | 58.8% (inactive) and 52.6% (inactive) | 16% (inactive) | 76% (active) | 73.5% (active) and 71% (active) | 32% (inactive) | 63% (inactive) | 48% (inactive) and 41% (inactive) | -7% (inactive) | 67% (inactive) | 43.7% (inactive) and 45.1% (inactive) | 24% (inactive) | 85% (active) | 79.3% (active) and 80.5% (active)
O=S(=O)(O)c1ccc(-c2c3nc(c(-c4ccc(S(=O)(=O)O)cc4)c4ccc([nH]4)c(-c4ccc(S(=O)(=O)O)cc4)c4nc(c(-c5ccc(S(=O)(=O)O)cc5)c5ccc2[nH]5)C=C4)C=C3)cc1 | 61% (inactive) and 82% (active) | 94% (active) and 91% (active) | 92.8% (active) and 94.3% (active) | 72% (active) and 96% (active) | 97% (active) and 95% (active) | 96.8% (active) and 87.5% (active) | 74% (active) and 68% (inactive) | 29% (inactive) and 51% (inactive) | 94.8% (active) and 91.8% (active) | 32% (inactive) and 40% (inactive) | 80% (active) and 67% (inactive) | 91.8% (active) and 91.4% (active) | 51% (inactive) and 64% (inactive) | 92% (active) and 83% (active) | 93.6% (active) and 92.8% (active) | 74% (active) and 93% (active) | 92% (active) and 93% (active) | 96% (active) and 91.2% (active)
CC(C)CC(Nc1c(O)ccc2ccccc12)C(=O)O (configuration not stated) | 24% (inactive) | 98% (active) | 98.8% (active) | 0% (inactive) | 99% (active) | 99.4% (active) | 17% (inactive) | 99% (active) | 99.3% (active) | 11% (inactive) | 99% (active) | 72.7% (active) | 15% (inactive) | 99% (active) | 95.2% (active) | 45% (inactive) | 99% (active) | 99.3% (active)
c1ccc2c(c1)[nH]c1c(N3CCOCC3)nnc(N3CCOCC3)c12 | 2% (inactive) | 1% (inactive) | 35.5% (inactive) | -5% (inactive) | 3% (inactive) | 44% (inactive) | -2% (inactive) | 0% (inactive) | 77.8% (active) | -2% (inactive) | -5% (inactive) | 35.3% (inactive) | 0% (inactive) | -1% (inactive) | 47.1% (inactive) | -6% (inactive) | -6% (inactive) | 83% (active)
Cc1cc(C)[nH]c(=O)n1 | -2% (inactive) | 16% (inactive) | -22.4% (inactive) and 84.2% (active) | -1% (inactive) | 11% (inactive) | -16.4% (inactive) and 2.9% (inactive) | 2% (inactive) | 7% (inactive) | -9.15% (inactive) and 22.4% (inactive) | 6% (inactive) | 13% (inactive) | -18.1% (inactive) and 22.9% (inactive) | -4% (inactive) | -2% (inactive) | -2.25% (inactive) and 14.7% (inactive) | -2% (inactive) | 7% (inactive) | -14.6% (inactive) and 45.2% (inactive)
COc1ccc(C2SC(N)=Nc3c2c(C)nn3C(=O)c2ccc(Cl)cc2)cc1OC (configuration not stated) | 6% (inactive) | 11% (inactive) | -19.2% (inactive) | -10% (inactive) | -1% (inactive) | 14.5% (inactive) | -7% (inactive) | 0% (inactive) | 3.85% (inactive) | -21% (inactive) | 1% (inactive) | 64.5% (inactive) | -18% (inactive) | 15% (inactive) | 16.1% (inactive) | -8% (inactive) | -15% (inactive) | -26.6% (inactive)
CCCCCCCCCCCC(=O)CN1CCOCC1 | 34% (inactive) | 99% (active) | 98.9% (active) | 25% (inactive) | 100% (active) | 99.8% (active) | 47% (inactive) | 99% (active) | 61.9% (inactive) | 39% (inactive) | 99% (active) | 97.8% (active) | 87% (active) | 99% (active) | 99.7% (active) | 31% (inactive) | 99% (active) | 99.2% (active)
CC(=O)OC1OC(=O)C(C)(C(C)=O)C1C (configuration not stated) | 19% (inactive) | 95% (active) | 89.9% (active) | 10% (inactive) | 96% (active) | 89.6% (active) | 25% (inactive) | 93% (active) | 89.9% (active) | 27% (inactive) | 81% (active) | 83.2% (active) | 23% (inactive) | 93% (active) | 89.2% (active) | 22% (inactive) | 96% (active) | 89.6% (active)
O=P(C(=S)NC1CC2C=CC1C2)(c1ccccc1)c1ccccc1 (configuration not stated) | 27% (inactive) | 93% (active) | 48% (inactive) | 7% (inactive) | 94% (active) | 51.1% (inactive) | 2% (inactive) | 90% (active) | 26.4% (inactive) | 12% (inactive) | 85% (active) | 73.4% (active) | -3% (inactive) | 92% (active) | 34.1% (inactive) | -31% (inactive) | 90% (active) | 86.7% (active)
O=C(N/C=C/C=C/Sc1ccccc1)OCc1ccccc1 | 6% (inactive) | 97% (active) | 0.05% (inactive) | -6% (inactive) | 98% (active) | 21.8% (inactive) | -20% (inactive) | 98% (active) | 38.6% (inactive) | 23% (inactive) | 97% (active) | -4.35% (inactive) | 5% (inactive) | 99% (active) | 2.2% (inactive) | -8% (inactive) | 98% (active) | 17.6% (inactive)
COC(=O)[C@@H](NS(=O)(=O)CC12CCC(CC1)C2(C)C)C(C)(C)C | 2% (inactive) | 50% (inactive) | 14.2% (inactive) | 1% (inactive) | 51% (inactive) | 26.1% (inactive) | 16% (inactive) | 70% (active) | 25.7% (inactive) | 6% (inactive) | 48% (inactive) | 21.4% (inactive) | 0% (inactive) | 54% (inactive) | 10.9% (inactive) | 0% (inactive) | 83% (active) | 58.6% (inactive)
O=C1C=C(c2c(O)ccc3ccccc23)c2ccccc2C1=O | 48% (inactive) and 29% (inactive) | 98% (active) | 98.9% (active) and 85.8% (active) | 73% (active) and 21% (inactive) | 99% (active) and 98% (active) | 98.8% (active) and 85% (active) | 80% (active) and 40% (inactive) | 98% (active) | 84.8% (active) and 89.8% (active) | 59% (inactive) and 36% (inactive) | 99% (active) and 98% (active) | 98.7% (active) and 89.3% (active) | 46% (inactive) and 40% (inactive) | 99% (active) and 97% (active) | 98.7% (active) and 90.3% (active) | 94% (active) and 73% (active) | 98% (active) and 97% (active) | 98.7% (active) and 90.2% (active)
COc1cc(C2C(C#N)=C(C)Nc3nc(N)nc(N)c32)cc(OC)c1OC (configuration not stated) | -6% (inactive) | 19% (inactive) | 24.6% (inactive) | -7% (inactive) | 13% (inactive) | 3.75% (inactive) | -8% (inactive) | 10% (inactive) | 19.1% (inactive) | -6% (inactive) | 9% (inactive) | 81.4% (active) | 0% (inactive) | 65% (inactive) | 1.2% (inactive) | -1% (inactive) | 21% (inactive) | 8.95% (inactive)
Oc1ccc(N=Nc2ccccn2)c(O)c1 | -174% (inactive) and 98% (active) | 94% (active) and 98% (active) | 98.5% (active) and 88.8% (active) | -53% (inactive) and 99% (active) | 97% (active) and 99% (active) | 98.5% (active) and 90.5% (active) | -67% (inactive) and 19% (inactive) | 94% (active) and 97% (active) | 98.2% (active) and 91.2% (active) | -66% (inactive) and 42% (inactive) | 94% (active) and 98% (active) | 96% (active) and 86.2% (active) | -67% (inactive) and 42% (inactive) | 96% (active) | 97.5% (active) and 89.8% (active) | -127% (inactive) and 100% (active) | 95% (active) and 99% (active) | 98.4% (active) and 89% (active)
